Sampled rows, rich in hits. Any-hit rate of the full collection: about 2.9%.
Fam108B inh – blocks mouse Fam108B hydrolase in RBBP9 counter-screen; 0.33% of 300,000 active; inhibition, % at 9.51 µM; recombinant Fam108B, FP-Rh probe fluorescence polarization;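 active means inhibition above the screen mean inhibition plus 3 SD, computed separately per campaign, cut at about 18% in these data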;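 further: inhibitors lower polarization as less probe binds the enzyme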
PME-1 primary – blocks human protein phosphatase methylesterase 1; Q9Y570; 0.53% of 320,000 active; inhibition, % at 5.9 µM; recombinant PME-1, FP-Rh probe fluorescence polarization; AID 2130;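 active means inhibition above the campaign mean of all compounds plus 3 SD, cut at about 26% in these data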;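 further: competitive labeling of PME-1 active site by serine hydrolase directed probe; 0% = PME-1 with DMSO and 100% = wells lacking PME-1 enzyme; inhibitors block probe labeling so polarization falls and inhibition rises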
Target sequence (Q9Y570 whole entry, looked up): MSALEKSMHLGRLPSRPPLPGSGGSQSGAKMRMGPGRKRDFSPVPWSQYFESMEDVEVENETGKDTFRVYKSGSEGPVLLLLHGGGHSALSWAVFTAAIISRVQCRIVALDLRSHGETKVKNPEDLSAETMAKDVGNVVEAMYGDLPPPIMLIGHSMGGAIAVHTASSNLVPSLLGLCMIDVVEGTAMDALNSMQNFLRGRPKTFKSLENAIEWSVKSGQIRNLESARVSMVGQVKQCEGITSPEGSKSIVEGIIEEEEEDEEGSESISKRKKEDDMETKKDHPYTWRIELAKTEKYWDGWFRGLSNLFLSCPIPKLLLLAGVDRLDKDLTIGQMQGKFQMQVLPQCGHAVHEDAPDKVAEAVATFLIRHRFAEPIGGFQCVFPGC
PAFAH1B3 inh – PAFAH1B3 (human) inhibition; Q15102; recombinant PAFAH1B3, FP-rhodamine probe, fluorescence polarization; inhibition, % at 3.39 µM; 0.28% of 340,000 active; AID 492972;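 active means inhibition above the screen-wide average of all tested compounds plus 3 SD, cut at about 25% in these data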;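 further: 0% = enzyme with DMSO only and 100% = wells lacking PAFAH1B3 protein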
PAFAH2 FP inh – PAFAH2 (human) inhibition; recombinant PAFAH2, FP-rhodamine activity probe, fluorescence polarization; inhibition, % at 3.39 µM; 0.99% of 340,000 active; AID 492956;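 active means inhibition above the mean over all tested compounds plus 3 SD, cut at about 30% in these data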;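 further: inhibitors block probe labeling of enzyme so polarization drops; 0% = enzyme with DMSO and 100% = wells lacking PAFAH2 protein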
pPAFAH inh – inhibitors of human plasma PAF acetylhydrolase (pPAFAH); 1.5% of 330,000 active; inhibition, % at 3.39 µM; AID 463082; Q13093; recombinant pPAFAH, FP-rhodamine probe fluorescence polarization;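 active means inhibition above the mean inhibition across the screen plus 3 SD, cut at about 25% in these data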;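 further: inhibitors block binding of the rhodamine activity-based probe so polarization drops; 0% = enzyme with DMSO and 100% = wells lacking pPAFAH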
PAFAH1B2 FP inh – inhibitors of human PAFAH1B2; AID 492953; recombinant PAFAH1B2, FP-rhodamine activity probe, fluorescence polarization; inhibition, % at 3.39 µM; P68402; 1.2% of 340,000 active;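 active means inhibition above the mean of all tested compounds plus 3 SD, cut at about 24% in these data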;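 further: 0% = enzyme with DMSO and 100% = wells lacking PAFAH1B2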
Numbers without * were called inactive; / = no result given.

SMILES	Fam108B inh	PME-1 primary	PAFAH1B3 inh	PAFAH2 FP inh	pPAFAH inh	PAFAH1B2 FP inh
CCCCCn1c(N)c(C(=O)NCc2cccs2)c2nc3ccccc3nc21	5	10	/	/	4	/
Cc1ccc(S(=O)(=O)N2CCN(C(=O)COC(=O)Cc3ccccc3)CC2)c(C)c1	1	13	1	24	31*	7
CC1C(=O)OC2CCN3CC4OC4(COC(=O)C(C)(O)C1(C)O)C23 (configuration not stated)	/	/	4	17	/	4
O=C1NC(=O)N(CCc2ccc(F)cc2)C(=O)/C1=C/c1ccco1	6	-9	2	-17	29*	7
NP(=O)(Oc1ccccc1Cl)Oc1ccccc1Cl	0	98*	2	-2	1	24*
O=C(c1ccc(CNS(=O)(=O)c2ccc(Br)cc2)cc1)N1CCC2(CC1)OCCO2	-1	7	6	1	10	2
Cc1ccc(/C=C2/C(=O)NC(=O)N(CCc3ccc(F)cc3)C2=O)o1	2	-2	2	7	0	10
COc1ccc(CCNCc2ccsc2)cc1OC	-6	-13	10	6	-2	2
CC1(CCO)C(=O)NC(=S)NC1=O	/	/	14	-3	/	4
COc1ccc(Cn2c(O)c(/C=N/NC(=O)c3ccccc3O)c(=O)[nH]c2=O)cc1	13	-7	20	18	27*	23
COc1cccc(CC(=O)N2CCN(Cc3cccc(Cl)c3)CC2)c1	-2	-6	3	-1	0	6
CC(C)OC(=O)c1c(N)n(CC2CCCO2)c2nc3ccccc3nc12 (configuration not stated)	-1	-3	-3	-3	2	-2
c1ccc2c(c1)CNCc1cnnn1-2	/	/	6	9	/	1
COc1cc2c(cc1O)C[C@H]1NCCc3cc4c(c-2c31)OCO4	9	-5	18	9	25*	10
COc1ccc(CN2C(=O)NC(=O)/C(=C/c3ccc([N+](=O)[O-])s3)C2=O)cc1	9	-4	46*	63*	31*	33*
Cc1nn(Cc2ccccc2)c(Cl)c1C(=O)OCC(=O)N1CCCC1	-1	-8	2	2	5	-1
O=c1[nH]c(=S)n(Cc2ccc(F)cc2)c(O)c1/C=N/N1CCCCC1	2	-4	-7	2	0	32*
O=C1NC(=O)N(Cc2ccc(F)cc2)C(=O)/C1=C\c1ccc([N+](=O)[O-])s1	15	2	22	56*	26*	34*
O=c1[nH]c(=S)n(Cc2ccc(F)cc2)c(O)c1C=NCc1cccnc1	0	6	-5	0	6	28*
COc1cccc(C2CCN(CC(=O)Nc3cc(Cl)ccc3OC)CC2O)c1 (configuration not stated)	6	2	8	-1	33*	4
COc1cccc(N2C(=O)NC(=O)/C(=C/c3ccc([N+](=O)[O-])s3)C2=O)c1	9	3	46*	49*	33*	33*
O=C(c1ccc2c(c1)ncn2C1CCCCCC1)N1CCC2(CC1)OCCO2	-2	4	1	6	5	2
O=C(N/N=C/c1c(O)n(Cc2ccc(F)cc2)c(=O)[nH]c1=O)c1ccccc1O	14	19	19	11	32*	35*
O=C(N/N=C/c1c(O)n(CCc2ccccc2)c(=O)[nH]c1=O)c1ccccc1O	10	7	13	4	22	9
CC(C)OCCCNC(=O)c1c(N)n(CC2CCCO2)c2nc3ccccc3nc12 (configuration not stated)	7	-1	55*	28	12	26*
Cn1c(O)c(/C=C2\N=c3ccccc3=C2CCNC(=S)NC2CC2)c(=O)n(C)c1=O	4	-2	6	4	0	56*
Cc1c(C(c2ccc(Br)cc2)c2c(O)c3ccccc3oc2=O)c(=O)n(-c2ccccc2)n1C (configuration not stated)	4	-8	3	3	1	1
COc1cc2c(cc1OC)-c1c3c(cc4c1[C@@H](C2)N(C)CC4)OCO3	3	0	16	2	18	-6
O=C1NC(=O)N(Cc2ccc(F)cc2)C(=O)/C1=C\c1ccc(N2CCCC2)cc1	-8	-10	-3	12	26*	7

From PubChem BioAssay
